The whole screen tested about 5,500 compounds, of which about 2,000 (36%) were called active. Another 18% or so got no clear call; they are omitted. This is one part of the list. Values without a mark were called inactive. No stated cut-off is given here; in the data, active means normalized growth mostly below about 0.91 (no sharp cut-off); inconclusive means no clear call, values can overlap the other calls; inactive means mostly above about 0.92.
Experiment: chemical genetic growth profiling, strain panel (AID 1159580);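 further: tested at 20 µM; growth read once vehicle control cultures reached saturation at 30 °C; 1 = growth at the plate median or of vehicle wells; lower values mean less growth of the strain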
Conditions: S. cerevisiae deletion strains, growth OD

**Q.** Which normalized growth (locus YAL021C, strain ccr4, hits give low values) does the source give for `c1ccc2c(Cc3c[nH]c4ccccc34)c[nH]c2c1` here?
**A.** 0.848 (active)

**Q.** What about the normalized growth (locus YAL026C, strain drs2, hits give low values) of the same compound?
**A.** 0.263 (active)

**Q.** And the normalized growth (locus YAL030W, strain snc1, hits give low values)?
**A.** 0.785 (active)

**Q.** And the normalized growth (locus YBL061C, strain skt5, hits give low values)?
**A.** 0.51 (active)

**Q.** What about the normalized growth (locus YBR009C, strain hhf1, hits give low values) of the same compound?
**A.** 0.341 (active)

**Q.** What about the normalized growth (locus YBR023C, strain chs3, hits give low values) of the same compound?
**A.** 0.523 (active)

**Q.** What about the normalized growth (locus YBR171W, strain sec66, hits give low values) of the same compound?
**A.** 0.515 (active)

**Q.** What about the normalized growth (locus YBR231C, strain swc5, hits give low values) of the same compound?
**A.** 0.501 (active)

**Q.** And the normalized growth (locus YBR279W, strain paf1, hits give low values)?
**A.** 0.496 (active)

**Q.** And the normalized growth (locus YCL011C, strain gbp2, hits give low values)?
**A.** 0.319 (active)

**Q.** What about the normalized growth (locus YCL016C, strain dcc1, hits give low values) of the same compound?
**A.** 0.543 (active)

**Q.** What about the normalized growth (locus YCL069W, strain vba3, hits give low values) of the same compound?
**A.** 0.364 (active)

**Q.** And the normalized growth (locus YCR088W, strain abp1, hits give low values)?
**A.** 0.632 (active)

**Q.** What about the normalized growth (locus YDL005C, strain med2, hits give low values) of the same compound?
**A.** 0.939

**Q.** And the normalized growth (locus YDL040C, strain nat1, hits give low values)?
**A.** 0.784 (active)

**Q.** What about the normalized growth (locus YDR001C, strain nth1, hits give low values) of the same compound?
**A.** 0.824 (active)

**Q.** And the normalized growth (locus YDR069C, strain doa4, hits give low values)?
**A.** 1

**Q.** And the normalized growth (locus YDR137W, strain rgp1, hits give low values)?
**A.** 0.331 (active)

**Q.** And the normalized growth (locus YDR159W, strain sac3, hits give low values)?
**A.** 0.547 (active)

**Q.** What about the normalized growth (locus YDR195W, strain ref2) of the same compound?
**A.** 1.24 [resistant] (active)

**Q.** What about the normalized growth (locus YDR297W, strain sur2, hits give low values) of the same compound?
**A.** 0.704 (active)

**Q.** What about the normalized growth (locus YDR334W, strain swr1, hits give low values) of the same compound?
**A.** 0.459 (active)

**Q.** And the normalized growth (locus YDR335W, strain msn5, hits give low values)?
**A.** 0.501 (active)

**Q.** What about the normalized growth (locus YDR392W, strain spt3, hits give low values) of the same compound?
**A.** 0.11 (active)

**Q.** And the normalized growth (locus YEL003W, strain gim4, hits give low values)?
**A.** 0.282 (active)

**Q.** What about the normalized growth (locus YEL037C, strain rad23, hits give low values) of the same compound?
**A.** 0.779 (active)

**Q.** What about the normalized growth (locus YEL061C, strain CIN8 (second series), hits give low values) of the same compound?
**A.** 0.413 (active)

**Q.** And the normalized growth (locus YER015W, strain faa2, hits give low values)?
**A.** 0.443 (active)

**Q.** And the normalized growth (locus YER016W, strain bim1, hits give low values)?
**A.** 0.681 (active)

**Q.** And the normalized growth (locus YER111C, strain swi4, hits give low values)?
**A.** 0.455 (active)

**Q.** And the normalized growth (locus YER155C, strain BEM2 (second series), hits give low values)?
**A.** 0.147 (active)

**Q.** What about the normalized growth (locus YFR010W, strain ubp6, hits give low values) of the same compound?
**A.** 0.836 (active)

**Q.** What about the normalized growth (locus YGL167C, strain pmr1, hits give low values) of the same compound?
**A.** 0.958

**Q.** What about the normalized growth (locus YGL173C, strain kem1, hits give low values) of the same compound?
**A.** 0.765 (active)

**Q.** And the normalized growth (locus YGL227W, strain vid30, hits give low values)?
**A.** 0.154 (active)

**Q.** And the normalized growth (locus YGL240W, strain doc1, hits give low values)?
**A.** 0.68 (active)

**Q.** And the normalized growth (locus YGL253W, strain hxk2, hits give low values)?
**A.** 0.348 (active)

**Q.** What about the normalized growth (locus YHR013C, strain ard1, hits give low values) of the same compound?
**A.** 0.617 (active)

**Q.** And the normalized growth (locus YHR027C, strain rpn1, hits give low values)?
**A.** 0.615 (active)

**Q.** What about the normalized growth (locus YHR030C, strain SLT2, hits give low values) of the same compound?
**A.** 0.428 (active)

**Q.** What about the normalized growth (locus YHR079C, strain IRE1, hits give low values) of the same compound?
**A.** 0.531 (active)

**Q.** What about the normalized growth (locus YHR142W, strain chs7, hits give low values) of the same compound?
**A.** 0.202 (active)

**Q.** And the normalized growth (locus YJL092W, strain hpr5, hits give low values)?
**A.** 0.635 (active)

**Q.** And the normalized growth (locus YJL095W, strain BCK1 (second series), hits give low values)?
**A.** 0.47 (active)

**Q.** And the normalized growth (locus YJL095W, strain BCK1, hits give low values)?
**A.** 0.528 (active)

**Q.** And the normalized growth (locus YJL115W, strain asf1, hits give low values)?
**A.** 0.811 (active)

**Q.** What about the normalized growth (locus YJL129C, strain trk1, hits give low values) of the same compound?
**A.** 0.518 (active)

**Q.** And the normalized growth (locus YJL154C, strain vps35, hits give low values)?
**A.** 0.794 (active)

**Q.** And the normalized growth (locus YJL164C, strain tpk1, hits give low values)?
**A.** 0.429 (active)

**Q.** What about the normalized growth (locus YJL166W, strain qcr8, hits give low values) of the same compound?
**A.** 0.356 (active)

**Q.** And the normalized growth (locus YJR066W, strain TOR1, hits give low values)?
**A.** 0.54 (active)

**Q.** And the normalized growth (locus YKL160W, strain elf1, hits give low values)?
**A.** 0.388 (active)

**Q.** And the normalized growth (locus YKR026C, strain gcn3, hits give low values)?
**A.** 0.763 (active)

**Q.** And the normalized growth (locus YKR091W, strain srl3, hits give low values)?
**A.** 0.802 (active)

**Q.** What about the normalized growth (locus YLL001W, strain dnm1, hits give low values) of the same compound?
**A.** 0.421 (active)

**Q.** What about the normalized growth (locus YLL026W, hits give low values) of the same compound?
**A.** 0.469 (active)

**Q.** And the normalized growth (locus YLL041C, strain sdh2, hits give low values)?
**A.** 0.758 (active)

**Q.** And the normalized growth (locus YLR027C, strain aat2, hits give low values)?
**A.** 0.446 (active)

**Q.** What about the normalized growth (locus YLR113W, strain HOG1, hits give low values) of the same compound?
**A.** 0.648 (active)

**Q.** And the normalized growth (locus YLR221C, strain rsa3, hits give low values)?
**A.** 0.343 (active)

**Q.** What about the normalized growth (locus YLR258W, strain gsy2, hits give low values) of the same compound?
**A.** 0.722 (active)

**Q.** What about the normalized growth (locus YLR262C, strain YPT6 (second series), hits give low values) of the same compound?
**A.** 0.348 (active)

**Q.** What about the normalized growth (locus YLR320W, strain mms22, hits give low values) of the same compound?
**A.** 0.235 (active)

**Q.** And the normalized growth (locus YLR342W, strain FKS1, hits give low values)?
**A.** 0.518 (active)

**Q.** What about the normalized growth (locus YLR357W, strain rsc2, hits give low values) of the same compound?
**A.** 0.876

**Q.** What about the normalized growth (locus YLR370C, strain arc18, hits give low values) of the same compound?
**A.** 0.57 (active)

**Q.** What about the normalized growth (locus YLR384C, strain iki3, hits give low values) of the same compound?
**A.** 0.829 (active)

**Q.** What about the normalized growth (locus YML120C, strain ndi1, hits give low values) of the same compound?
**A.** 0.324 (active)

**Q.** What about the normalized growth (locus YMR058W, strain fet3, hits give low values) of the same compound?
**A.** 0.322 (active)

**Q.** What about the normalized growth (locus YMR125W, strain sto1, hits give low values) of the same compound?
**A.** 0.469 (active)

**Q.** What about the normalized growth (locus YMR129W, hits give low values) of the same compound?
**A.** 0.647 (active)

**Q.** And the normalized growth (locus YMR205C, strain PFK2, hits give low values)?
**A.** 0.506 (active)

**Q.** What about the normalized growth (locus YMR231W, strain pep5, hits give low values) of the same compound?
**A.** 0.249 (active)

**Q.** What about the normalized growth (locus YNL071W, strain lat1, hits give low values) of the same compound?
**A.** 0.106 (active)

**Q.** And the normalized growth (locus YNL183C, strain NPR1, hits give low values)?
**A.** 0.593 (active)

**Q.** And the normalized growth (locus YNL209W, strain ssb2, hits give low values)?
**A.** 0.644 (active)

**Q.** What about the normalized growth (locus YNL248C, strain rpa49, hits give low values) of the same compound?
**A.** 0.629 (active)

**Q.** What about the normalized growth (locus YNL322C, strain KRE1 (second series), hits give low values) of the same compound?
**A.** 0.73 (active)

**Q.** And the normalized growth (locus YNR049C, strain mso1, hits give low values)?
**A.** 0.674 (active)

**Q.** What about the normalized growth (locus YOR001W, strain rrp6, hits give low values) of the same compound?
**A.** 0.531 (active)

**Q.** What about the normalized growth (locus YOR070C, strain gyp1, hits give low values) of the same compound?
**A.** 0.379 (active)

**Q.** And the normalized growth (locus YOR080W, strain dia2, hits give low values)?
**A.** 0.772 (active)

**Q.** And the normalized growth (locus YOR083W, strain WHI5, hits give low values)?
**A.** 0.419 (active)

**Q.** What about the normalized growth (locus YOR106W, strain vam3, hits give low values) of the same compound?
**A.** 0.43 (active)

**Q.** And the normalized growth (locus YOR231W, strain MKK1, hits give low values)?
**A.** 0.511 (active)

**Q.** And the normalized growth (locus YOR265W, strain rbl2, hits give low values)?
**A.** 0.534 (active)

**Q.** What about the normalized growth (locus YOR270C, strain vph1, hits give low values) of the same compound?
**A.** 0.338 (active)

**Q.** What about the normalized growth (locus YOR290C, strain snf2, hits give low values) of the same compound?
**A.** 0.219 (active)

**Q.** What about the normalized growth (locus YPL051W, strain arl3, hits give low values) of the same compound?
**A.** 0.264 (active)

**Q.** And the normalized growth (locus YPL078C, strain atp4, hits give low values)?
**A.** 0.363 (active)

**Q.** And the normalized growth (locus YPL106C, strain sse1, hits give low values)?
**A.** 1

**Q.** What about the normalized growth (locus YPL240C, strain hsp82, hits give low values) of the same compound?
**A.** 0.63 (active)

**Q.** And the normalized growth (locus YPL256C, strain CLN2, hits give low values)?
**A.** 0.652 (active)
